Hits are enriched below; roughly 8.1% of the tested compounds scored in any of these assays.
KB-V1 cytotox: KB-V1 MDR subline cytotoxicity. 400,000 tested, 3.4% active. Potency, µM (titrated, usually from 46.1 µM), most hits filed as cytotoxic. KB-V1 MDR cells viability, CellTiter-Glo, 72 h; further: on the % scale 0 is the no-effect control and ±100 the full control effect; nearly all actives have a fitted effect of over 60% in size
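Following 72 h at 37 degrees C with compound, KB-V1 cell viability was read by CellTiter-Glo luminescence, medium being phenol-red-free DMEM plus 10% FBS; concentration-response parameters came from normalized, curve-fitted qHTS data.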
MCF10A rerep: DNA re-replication induction in MCF 10a cells | MCF 10A DNA re-replication, Hoechst nuclear intensity, 48 h | 350,000 tested, 2.9% active | Potency, µM (series often up to 46.1 µM), for inactives: at the highest dose activity, positive = re-replication, hits mostly activators; further: % of control where 0% means no effect; nearly all actives have a fitted effect of over 50% in size
KB-3-1 tox: KB-3-1 parental cell cytotoxicity; AID 1347075; 400,000 tested, 1.4% active; Potency, µM (top dose mostly 46.1 µM), most hits filed as cytotoxic; KB-3-1 viability, CellTiter-Glo ATP luminescence, 72 h; further: on the % scale 0 is the no-effect control and ±100 the full control effect; nearly all actives have a fitted effect of over 60% in size
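Cytotoxicity measured as CellTiter-Glo luminescence after 72 h at 37 C. Compound titrations were pinned onto drug-naive KB-3-1 parental adenocarcinoma cells grown in DMEM with 10% FBS, and normalized data fitted to concentration-response curves.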
ELG1 repair inh: inhibitors of ELG1-dependent DNA repair in HEK293T cells; HEK293T ELG1-luciferase reporter, luminescence, 16 h; DNA damage induced by 5-fluorouridine; Potency, µM (doses to about 46.1 µM), for inactives: at the highest dose activity change, negative = inhibition, most hits filed as inhibitors; 330,000 tested, 2.3% active; further: on the % scale 0 is the no-effect control and ±100 the full control effect; nearly all actives have a fitted effect of over 55% in size
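Luminescence from the luciferase reporter, measured 30 min after ONE-Glo reagent at room temperature, was the read-out. Beforehand, 2,000 cells per well were exposed for 16 hr at 37 °C to 5-fluorouridine together with compound or vehicle.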
SW480 rereplic: inducers of DNA re-replication in SW480 colon cancer cells | AID 624297 | Potency, µM (doses to about 46.1 µM), without a hit: at the top dose re-replication activation, hits mostly activators | SW480 DNA re-replication, Hoechst DNA content imaging, 48 h | 340,000 tested, 1.8% active; further: % of control where 0% means no effect; nearly all actives have a fitted effect of over 55% in size
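DNA re-replication was detected as more nuclei of elevated Hoechst intensity after 48 hr exposure to compound (23 nL pinned per well of 250 cells).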
The depositor's hits bear a star; i = inactive; ? = inconclusive; nt = no result shown; [ ] = another dose, or the depositor's remark. The call rests on the fitted dose curve; in most records, active means well fitted curve in the direction sought with a large enough effect; inconclusive means small, poorly fitted or top-dose-only effect, or another doubt; inactive means no such curve, though single readings can be large; an effect the other way counts as inactive or inconclusive. Potency means the concentration at half of the fitted maximal effect.

SMILES | KB-V1 cytotox | MCF10A rerep | KB-3-1 tox | ELG1 repair inh | SW480 rereplic
O=C(N/N=C/c1cccnc1)c1ccccc1Cl | ? | 0.1% | i | ? | -22.7%
COc1ccc(-n2cc(CN[C@H]3CCCCNC3=O)c(-c3cccc(F)c3)n2)cc1 | i | -5.5% | i | ? | -3.6%
COc1ccccc1/C=C/C(=O)c1cc(Br)ccc1OC(=O)c1ccco1 | ? | 10.3µM* | ? | nt | ?
O=C(CN1CCN(S(=O)(=O)c2ccccc2)CC1)Nc1ccc([N+](=O)[O-])cc1 | i | -3.7% | i | 20.6µM* | 14.1%
CCc1nnc(NC(=O)c2ccc(S(=O)(=O)N(C)Cc3ccccc3)cc2)o1 | 3.66µM* | -1.2% | ? | -4.1% | 2.59µM*
COc1ccc(C2=NOC(C(=O)NCc3cccs3)C2)cc1 (stereo unspecified) | 2.91µM* | 9.2µM* | 6.51µM* | ? | -2.7%
COc1ccc(/C=N/NC(=O)CCSc2nc3ccccc3s2)cc1 | i | ? | ? | ? | 10.3µM*
COc1cc2nc(SCC(=O)NCc3ccco3)n(Cc3ccc(Cl)cc3)c(=O)c2cc1OC | ? | 14.6µM* | 10.3µM* | -21.6% | 18.4µM*
CN(C)CCCN(C(=O)c1ccc(S(=O)(=O)N2CCCCCC2)cc1)c1nc2c(F)cc(F)cc2s1 | i | 7.8% | i | ? | 9.2%
COc1ccccc1NS(=O)(=O)c1cccc(-n2c(O)c(C=Nc3ccccc3C(=O)O)c3ccccc3c2=O)c1 | i | 18.0% | i | ? | 4.1%
CN1CCN(c2ccc([N+](=O)[O-])cc2NC(=O)c2cccs2)CC1 | nt | 9.3% | nt | 2.1% | 6.6%
CN(C)c1ccc(/C=C/c2c[n+](C)cc3ccccc23)cc1 | i | nt | 0.461µM* | nt | nt
C(=C\c1ccccc1)/CSc1nnc(-c2ccccn2)n1Cc1ccco1 | ? | 7.94µM* | 5.8µM* | -2.4% | 20.6µM*
COc1ccc(Cn2c(=O)n(Cc3ccco3)c(=N)c3c4c(sc32)COC(C)(C)C4)cc1 | i | 7.6% | ? | 7.31µM* | -7.3%
Clc1ccc(OCc2nnc(SCc3nc4ccccc4[nH]3)n2Cc2ccco2)cc1 | 5.8µM* | 24.0% | ? | 16.4µM* | 14.6%
Cc1cccc(NC(=O)CSCC(=O)N2CCCc3ccccc32)c1 | i | 11.6% | i | 2.9% | -0.5%
O=C1c2cc(O)c(O)cc2S(=O)(=O)C1c1ccccc1 (stereo unspecified) | i | -6.0% | i | 4.3% | -19.2%[9.22 µM]
COc1ccc(C=NNC(=S)NC23CC4CC(CC(C4)C2)C3)cc1OC | 2.91µM* | 9.2µM* | ? | nt | ?
O=C(O)CSc1cc(C(=O)c2cc(F)ccc2O)cn2c(=O)c3c(-c4ccccc4)csc3nc12 | i | 13µM* | i | -4.4% | -20.1%
Cc1nnc(SCC(=O)N(C)CC(=O)Nc2ccc(F)cc2)n1Cc1ccccc1 | i | -2.2% | i | 0.5% | -0.8%
C=CCn1c(N)c(C(=O)OC(C)CC)c2nc3ccccc3nc21 (stereo unspecified) | 8.2µM* | -1.9% | i | -25.8% | -122.6%
O=C1/C(=N\S(=O)(=O)c2cccs2)C([n+]2ccc(CCCc3ccccc3)cc2)=C([O-])c2ccccc21 | ? | 11.0% | i | 13µM* | ?
COC(=O)c1ccccc1NC(=O)CN(c1c(C)cccc1C)S(C)(=O)=O | i | 0.5% | i | -1.2% | 10.1%
Cc1c(Cc2ccccc2)sc(NC(=O)c2ccco2)c1C(N)=O | ? | 14.6µM* | i | 2.7% | 1.1%
CC(C)C[C@@H](CNCC(=O)[C@H](CC(=O)O)NC(=O)c1[nH]cnc1C(=O)N[C@H](CN)CC(C)C)NC(=O)c1nc[nH]c1C(=O)N[C@@H](C)C(=O)O | i | -6.9% | i | nt | -7.9%
SMILES | KB-V1 cytotox | MCF10A rerep | KB-3-1 tox | ELG1 repair inh | SW480 rereplic
CCc1ccc2nc(N=C(N)N)nc(C)c2c1 | i | 11.3% | 23.1µM* | -4.6% | -1.0%
N#Cc1ncc(-c2ccc3c(c2)OCCOCCOCCOCCOCCO3)nc1C#N | i | 4.4% | i | ? | -2.5%
CCCc1nc(Cl)c(C#N)c2c1CCCC2 | i | ? | i | ? | -1.7%
Cc1ccc(F)cc1NC(=O)C1CC(=O)N(CCc2ccccc2)C1 (stereo unspecified) | i | ? | i | -14.9% | -28.5%
c1ccc2c(c1)nnn2-c1ncnc2sc3c(c12)CCCC3 | 16.4µM* | 10.2% | i | 7.8% | -4.6%
O=C(Nc1ccc(N2CCN(C(=O)c3ccc(Cl)cc3)CC2)cc1)c1ccc2c(c1)OCCO2 | i | 5.6% | i | 4.11µM* | 2.3%
CN(c1ccccc1)c1ccc(/C=C(\C#N)c2nnc3n2CCCCC3)cc1[N+](=O)[O-] | 10.3µM* | ? | ? | -0.3% | -4.6%
CCOc1ccc(CN(C)C(=O)CNC(=O)c2ccccc2)cc1 | i | 6.7% | i | 1.4% | -2.3%
COC(=O)c1cc2sc(Cl)cc2n1CC(=O)Nc1ccc(OC)c(OC)c1OC | i | 25.9µM* | i | ? | 17.9%
COc1ccc(/C=C2\CC/C(=C\c3ccc(OC)c(OC)c3)C2=O)cc1OC | ? | ? | 18.4µM* | ? | ?
Cc1ccc(C2=NN(S(C)(=O)=O)C(c3ccc4nccnc4c3)C2)cc1 (stereo unspecified) | i | 0.2% | i | ? | 0.3%
COc1ccc(C2=NOC(C(=O)N3CCCCCC3)C2)cc1OC (stereo unspecified) | 18.4µM* | -6.7% | i | 5.0% | -7.3%
CC(/C=N/n1c(-c2ccc(C)cc2)n[nH]c1=S)=C\c1ccco1 | i | ? | i | 3.1% | -1.3%
O=C(Nc1nnc(-c2ccccc2Cl)s1)c1ccccc1F | i | ? | i | ? | -8.2%
CCn1c(SCc2nc3ccccc3[nH]2)nnc1-c1cccs1 | 8.2µM* | -4.8% | i | -2.0% | -8.6%
CC(=O)Oc1c(C)c2c3c(c1OC(C)=O)[C@@H](C)CC[C@@H]3[C@@H](C)C[C@H]2C=C(C)C | ? | 25.9µM* | i | 0.9% | 6.0%
COc1c(Br)cc(Br)cc1/C=N/NC(=O)c1ccncc1 | i | 0.9% | i | -7.7% | 12.6%
CCCCCCc1ccc(N2C[C@H](Cc3ccccc3)[C@@H](CC(=O)Nc3ccccc3)C2=O)cc1 | ? | -36.5% | i | 7.8% | 11.6%
CN(C)c1ccc(/C=N/NC(=O)COc2ccccc2)cc1 | ? | 0.5% | i | ? | -0.3%
Cc1cccc(N(C(=O)CCC(=O)Nc2ccccn2)C(C(=O)NC(C)C)c2ccc(O)cc2)c1 (stereo unspecified) | i | 0.9% | i | -2.3% | 2.2%
O=C(Nc1cc(S(=O)(=O)N2CCOCC2)ccc1N1CCCC1)c1ccc(Cl)cc1 | i | 9.4% | i | 8.3% | 6.4%
O=C(c1ccco1)N1CCC(n2nnc3ccccc32)CC1 | 13µM* | 6.2% | i | 1.1% | -4.3%
CC(=O)Nc1ccc(S(=O)(=O)NC2CC(=O)N(c3ccc(C)cc3)C2)cc1 (stereo unspecified) | i | -14.6% | i | 7.1% | 6.51µM*

From PubChem
